# Measured values as given in the supplement of paper PMC4466140.
# Columns and labels:
# Experiment in all cases: SPOT peptide array binding signal intensity (averaged, normalized) (arbitrary units (background-subtracted, floor 0; scale differs between SH3 domains)); higher = stronger binding of the SH3 domain to the peptide
# AgAbp1 = biological target: AgAbp1
# Outline: (§1)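 Binding signal is given in arbitrary units that differ between domains and is the normalized, background-subtracted spot intensity averaged across replicates. Each GST-SH3 fusion from one of four yeast species was made in E. coli BL21(DE3), purified on glutathione Sepharose and incubated at 10 μg/ml overnight at 4°C on cellulose-bound synthetic 15-mer peptides in which cysteines were replaced by serines. Detection used anti-GST antibody, an HRP anti-mouse secondary and luminol, followed by imaging and Genespotter quantification.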
# AgBbc1 = biological target: AgBbc1
# Outline: as §1
# AgBem1-D1 = biological target: AgBem1-D1
# Outline: as §1
# AgBzz1-D1 = biological target: AgBzz1-D1
# Outline: as §1
# AgBzz1-D2 = biological target: AgBzz1-D2
# Outline: as §1
# AgCyk3 = biological target: AgCyk3
# Outline: as §1
# AgFus1 = biological target: AgFus1
# Outline: as §1
# AgHof1 = biological target: AgHof1
# Outline: as §1
# AgHse1 = biological target: AgHse1
# Outline: as §1
# AgLsb1 = biological target: AgLsb1
# Outline: as §1
# AgLsb4 = biological target: AgLsb4
# Outline: as §1
# AgMyo5 = biological target: AgMyo5
# Outline: as §1
# AgNbp2 = biological target: AgNbp2
# Outline: as §1
# AgRvs167 = biological target: AgRvs167
# Outline: as §1
# AgSho1 = biological target: AgSho1
# Outline: as §1
# AgSla1-D1-D2 = biological target: AgSla1-D1-D2
# Outline: as §1
# AgSla1-D3 = biological target: AgSla1-D3
# Outline: as §1
# CaAbp1-D1 = biological target: CaAbp1-D1
# Outline: as §1
# CaAbp1-D2 = biological target: CaAbp1-D2
# Outline: as §1
# CaBbc1 = biological target: CaBbc1
# Outline: as §1
# CaBem1-D1 = biological target: CaBem1-D1
# Outline: as §1
# CaBzz1-D1 = biological target: CaBzz1-D1
# Outline: as §1
# CaBzz1-D2 = biological target: CaBzz1-D2
# Outline: as §1
# CaCyk3 = biological target: CaCyk3
# Outline: as §1
# CaFus1 = biological target: CaFus1
# Outline: as §1
# CaHof1 = biological target: CaHof1
# Outline: as §1
# CaHse1 = biological target: CaHse1
# Outline: as §1
# CaLsb1 = biological target: CaLsb1
# Outline: as §1
# CaLsb4 = biological target: CaLsb4
# Outline: as §1
# CaMyo5 = biological target: CaMyo5
# Outline: as §1
# CaNbp2 = biological target: CaNbp2
# Outline: as §1
# CaRvs167 = biological target: CaRvs167
# Outline: as §1
# CaRvs167-3 = biological target: CaRvs167-3
# Outline: as §1
# CaSho1 = biological target: CaSho1
# Outline: as §1
# CaSla1-D1-D2 = biological target: CaSla1-D1-D2
# Outline: as §1
# CaSla1-D3 = biological target: CaSla1-D3
# Outline: as §1
# ScAbp1 = biological target: ScAbp1
# Outline: as §1
# ScBbc1 = biological target: ScBbc1
# Outline: as §1
# ScBem1-D1 = biological target: ScBem1-D1
# Outline: as §1
# ScBzz1-D1 = biological target: ScBzz1-D1
# Outline: as §1
# ScBzz1-D2 = biological target: ScBzz1-D2
# Outline: as §1
# ScCyk3 = biological target: ScCyk3
# Outline: as §1
# ScFus1 = biological target: ScFus1
# Outline: as §1
# ScHof1 = biological target: ScHof1
# Outline: as §1
# ScHse1 = biological target: ScHse1
# Outline: as §1
# ScLsb1 = biological target: ScLsb1
# Outline: as §1
# ScLsb2 = biological target: ScLsb2
# Outline: as §1
# ScLsb3 = biological target: ScLsb3
# Outline: as §1
# ScLsb4 = biological target: ScLsb4
# Outline: as §1
# ScMyo3 = biological target: ScMyo3
# Outline: as §1
# ScMyo5 = biological target: ScMyo5
# Outline: as §1
# ScNbp2 = biological target: ScNbp2
# Outline: as §1
# ScPex13 = biological target: ScPex13
# Outline: as §1
# ScRvs167 = biological target: ScRvs167
# Outline: as §1
# ScSho1 = biological target: ScSho1
# Outline: as §1
# ScSla1-D1-D2 = biological target: ScSla1-D1-D2
# Outline: as §1
# ScSla1-D3 = biological target: ScSla1-D3
# Outline: as §1
# SpAbp1-D1 = biological target: SpAbp1-D1
# Outline: as §1
# SpBbc1 = biological target: SpBbc1
# Outline: as §1
# SpBzz1-D1 = biological target: SpBzz1-D1
# Outline: as §1
# SpBzz1-D2 = biological target: SpBzz1-D2
# Outline: as §1
# SpCyk3 = biological target: SpCyk3
# Outline: as §1
# SpHof1 = biological target: SpHof1
# Outline: as §1
# SpHof1-2 = biological target: SpHof1-2
# Outline: as §1
# SpHof1-3 = biological target: SpHof1-3
# Outline: as §1
# SpHse1 = biological target: SpHse1
# Outline: as §1
# SpLsb1 = biological target: SpLsb1
# Outline: as §1
# SpLsb4 = biological target: SpLsb4
# Outline: as §1
# SpMyo1 = biological target: SpMyo1
# Outline: as §1
# SpNbp2 = biological target: SpNbp2
# Outline: as §1
# SpPex13 = biological target: SpPex13
# Outline: as §1
# SpRvs167 = biological target: SpRvs167
# Outline: as §1
# SpSla1-D1-D2 = biological target: SpSla1-D1-D2
# Outline: as §1
# SpSla1-D3 = biological target: SpSla1-D3
# Outline: as §1
binder,measurement,setting,value
NAGIRPKFILALNDE,SPOT peptide array binding signal intensity,AgAbp1,≤ 0
same,SPOT peptide array binding signal intensity,AgBbc1,2.75
same,SPOT peptide array binding signal intensity,AgBem1-D1,11.5
same,SPOT peptide array binding signal intensity,AgBzz1-D1,44
same,SPOT peptide array binding signal intensity,AgBzz1-D2,77
same,SPOT peptide array binding signal intensity,AgCyk3,7
same,SPOT peptide array binding signal intensity,AgFus1,68
same,SPOT peptide array binding signal intensity,AgHof1,13.8
same,SPOT peptide array binding signal intensity,AgHse1,616
same,SPOT peptide array binding signal intensity,AgLsb1,2
same,SPOT peptide array binding signal intensity,AgLsb4,25
same,SPOT peptide array binding signal intensity,AgMyo5,1
same,SPOT peptide array binding signal intensity,AgNbp2,0.5
same,SPOT peptide array binding signal intensity,AgRvs167,2.33
same,SPOT peptide array binding signal intensity,AgSho1,9.5
same,SPOT peptide array binding signal intensity,AgSla1-D1-D2,3
same,SPOT peptide array binding signal intensity,AgSla1-D3,4
same,SPOT peptide array binding signal intensity,CaAbp1-D1,≤ 0
same,SPOT peptide array binding signal intensity,CaAbp1-D2,≤ 0
same,SPOT peptide array binding signal intensity,CaBbc1,1.5
same,SPOT peptide array binding signal intensity,CaBem1-D1,1
same,SPOT peptide array binding signal intensity,CaBzz1-D1,72
same,SPOT peptide array binding signal intensity,CaBzz1-D2,26.2
same,SPOT peptide array binding signal intensity,CaCyk3,2
same,SPOT peptide array binding signal intensity,CaFus1,1120
same,SPOT peptide array binding signal intensity,CaHof1,1
same,SPOT peptide array binding signal intensity,CaHse1,6.5
same,SPOT peptide array binding signal intensity,CaLsb1,1
same,SPOT peptide array binding signal intensity,CaLsb4,≤ 0
same,SPOT peptide array binding signal intensity,CaMyo5,27.2
GTIARPLFLVVLFFI,SPOT peptide array binding signal intensity,AgAbp1,≤ 0
same,SPOT peptide array binding signal intensity,AgBbc1,1.25
same,SPOT peptide array binding signal intensity,AgBem1-D1,33
same,SPOT peptide array binding signal intensity,AgBzz1-D1,18
same,SPOT peptide array binding signal intensity,AgBzz1-D2,13.5
same,SPOT peptide array binding signal intensity,AgCyk3,8
same,SPOT peptide array binding signal intensity,AgFus1,1900
same,SPOT peptide array binding signal intensity,AgHof1,0.75
same,SPOT peptide array binding signal intensity,AgHse1,428
same,SPOT peptide array binding signal intensity,AgLsb1,≤ 0
same,SPOT peptide array binding signal intensity,AgLsb4,580
same,SPOT peptide array binding signal intensity,AgMyo5,0.5
same,SPOT peptide array binding signal intensity,AgNbp2,57
same,SPOT peptide array binding signal intensity,AgRvs167,1.33
same,SPOT peptide array binding signal intensity,AgSho1,338
same,SPOT peptide array binding signal intensity,AgSla1-D1-D2,≤ 0
same,SPOT peptide array binding signal intensity,AgSla1-D3,1.75
same,SPOT peptide array binding signal intensity,CaAbp1-D1,56.5
same,SPOT peptide array binding signal intensity,CaAbp1-D2,28.5
same,SPOT peptide array binding signal intensity,CaBbc1,2
same,SPOT peptide array binding signal intensity,CaBem1-D1,15.5
same,SPOT peptide array binding signal intensity,CaBzz1-D1,88
same,SPOT peptide array binding signal intensity,CaBzz1-D2,23.5
same,SPOT peptide array binding signal intensity,CaCyk3,10
same,SPOT peptide array binding signal intensity,CaFus1,3640
same,SPOT peptide array binding signal intensity,CaHof1,16.5
same,SPOT peptide array binding signal intensity,CaHse1,126
same,SPOT peptide array binding signal intensity,CaLsb1,1.25
same,SPOT peptide array binding signal intensity,CaLsb4,≤ 0
same,SPOT peptide array binding signal intensity,CaMyo5,4.5
same,SPOT peptide array binding signal intensity,CaNbp2,600
same,SPOT peptide array binding signal intensity,CaRvs167,49
same,SPOT peptide array binding signal intensity,CaRvs167-3,17
same,SPOT peptide array binding signal intensity,CaSho1,730
same,SPOT peptide array binding signal intensity,CaSla1-D1-D2,≤ 0
same,SPOT peptide array binding signal intensity,CaSla1-D3,5.75
same,SPOT peptide array binding signal intensity,ScAbp1,3
same,SPOT peptide array binding signal intensity,ScBbc1,≤ 0
same,SPOT peptide array binding signal intensity,ScBem1-D1,1
same,SPOT peptide array binding signal intensity,ScBzz1-D1,40
same,SPOT peptide array binding signal intensity,ScBzz1-D2,37.5
same,SPOT peptide array binding signal intensity,ScCyk3,50
same,SPOT peptide array binding signal intensity,ScFus1,2030
same,SPOT peptide array binding signal intensity,ScHof1,≤ 0
same,SPOT peptide array binding signal intensity,ScHse1,472
same,SPOT peptide array binding signal intensity,ScLsb1,≤ 0
same,SPOT peptide array binding signal intensity,ScLsb2,≤ 0
same,SPOT peptide array binding signal intensity,ScLsb3,≤ 0
same,SPOT peptide array binding signal intensity,ScLsb4,≤ 0
same,SPOT peptide array binding signal intensity,ScMyo3,≤ 0
same,SPOT peptide array binding signal intensity,ScMyo5,1
same,SPOT peptide array binding signal intensity,ScNbp2,78.5
same,SPOT peptide array binding signal intensity,ScPex13,≤ 0
same,SPOT peptide array binding signal intensity,ScRvs167,1.67
same,SPOT peptide array binding signal intensity,ScSho1,1050
same,SPOT peptide array binding signal intensity,ScSla1-D1-D2,≤ 0
same,SPOT peptide array binding signal intensity,ScSla1-D3,1
same,SPOT peptide array binding signal intensity,SpAbp1-D1,3.5
same,SPOT peptide array binding signal intensity,SpBbc1,2
same,SPOT peptide array binding signal intensity,SpBzz1-D1,111
same,SPOT peptide array binding signal intensity,SpBzz1-D2,≤ 0
same,SPOT peptide array binding signal intensity,SpCyk3,24
same,SPOT peptide array binding signal intensity,SpHof1,45
same,SPOT peptide array binding signal intensity,SpHof1-2,22.5
same,SPOT peptide array binding signal intensity,SpHof1-3,637
same,SPOT peptide array binding signal intensity,SpHse1,1630
same,SPOT peptide array binding signal intensity,SpLsb1,≤ 0
same,SPOT peptide array binding signal intensity,SpLsb4,≤ 0
same,SPOT peptide array binding signal intensity,SpMyo1,4.25
same,SPOT peptide array binding signal intensity,SpNbp2,160
same,SPOT peptide array binding signal intensity,SpPex13,1
same,SPOT peptide array binding signal intensity,SpRvs167,≤ 0
same,SPOT peptide array binding signal intensity,SpSla1-D1-D2,1
same,SPOT peptide array binding signal intensity,SpSla1-D3,≤ 0
